HT1080 IDH1KD tx: toxicity to HT-1080 IDH1 knockdown cells (counter line); Potency, µM (top dose mostly 46.1 µM), for the others: top-dose activity, negative = toxicity, actives largely listed as cytotoxic; AID 686971; 360,000 compounds, 2% hits; HT-1080 IDH1 knockdown viability, ATP luminescence, 48 h;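 note: 0% = DMSO wells and -100% = cell-free medium wells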
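Using the IDH1-knockdown HT-1080 line run in the same batch and compound series as the NT line, viability after 48 h at 37 °C was determined by CellTiter-Glo luminescence and expressed as % activity.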
HepG2 tox: HepG2 cytotoxicity, counter-screen for TGF-b inhibitors; AID 588856; Potency, µM (series often up to 46.1 µM), for inactives: at the top dose activity change, negative = cytotoxicity, actives largely listed as cytotoxic; HepG2 CAGA-GFP viability, ATP luminescence, 18 h; 410,000 compounds, 0.76% hits
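HepG2 CAGA-GFP cells (1000/well, DMEM with 1% FBS) received compound, then TGF-beta at 500 pg/mL final, and were incubated 18 hours at 37 degrees C. Viability was read by CellTiter-Glo luminescence. Media-only wells were set as complete cell-killing and DMSO as no toxicity.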
DT40 TDP1 no CPT: qHTS for Inhibitors of human tyrosyl-DNA phosphodiesterase 1 (TDP1): qHTS in cells in absence of CPT | AID 686978, 2013 | DT40 Tdp1-/- hTDP1 cells, no CPT, ATP luminescence, 48 h | Potency, µM (highest dose often 46.2 µM), inactives show at the top dose activity change, negative = growth inhibition, most hits filed as inhibitors | 420,000 compounds, 15% hits; note: % is set by controls: 0 for no effect and ±100 for the full control effect; nearly all actives have a fitted effect of over 55% in size
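Growth of hTDP1-complemented DT40 Tdp1-knockout cells is measured by ATP luminescence after at least 48 hr compound exposure at 37 °C, with DMSO substituting for the 20 nM CPT used in the parallel screen.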
TGFb inhibitor: blocks TGF-b signaling; Potency, µM (top dose mostly 46.1 µM), without a hit: at the top dose activity, negative = inhibition, most hits filed as inhibitors; HepG2 CAGA-GFP TGF-b/SMAD3 reporter, GFP fluorescence, 18 h; TGF-beta stimulated, 500 pg/mL final; 410,000 compounds, 1.2% hits; note: % is set by controls: 0 for no effect and ±100 for the full control effect; nearly all actives have a fitted effect of over 65% in size
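Inhibition of TGF-beta-driven CAGA-GFP reporter expression in HEPG2 cells is measured by cellular GFP fluorescence after 18 h stimulation with 500 pg/mL recombinant TGF-beta in 1% FBS medium at 37 degrees C.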
DT40 TDP1 CPT: DT40-hTDP1 cell growth loss with CPT; chicken DT40 Tdp1-/-;hTDP1 cells + 20 nM CPT, ATP luminescence, 48 h; AID 686979; 420,000 compounds, 12% hits; Potency, µM (series often up to 46.2 µM), for inactives: at the top dose activity change, negative = growth inhibition, hits mostly inhibitors; note: % is set by controls: 0 for no effect and ±100 for the full control effect; nearly all actives have a fitted effect of over 55% in size
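Chicken DT40 Tdp1-/- cells complemented with human TDP1, 400 cells/well, exposed to compounds plus 20 nM camptothecin for at least 48 h at 37 C; viability read as ATP content by CellTiter-Glo luminescence.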
HT1080-NT tox: kills 2HG-producing HT-1080-NT fibrosarcoma cells; Potency, µM (titrated, usually from 46.1 µM), inactives show top-dose activity, negative = less viability, most hits filed as cytotoxic; HT-1080-NT fibrosarcoma viability, CellTiter-Glo ATP luminescence, 48 h; 360,000 compounds, 1.6% hits; AID 686970;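 note: NT is the 2HG producing partner of a matched IDH1 knockdown line; 0% = DMSO-treated cells and -100% = media-only wells without cells; nearly all actives have a fitted effect of over 55% in size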
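A 48-hour cytotoxicity screen used HT-1080-NT cells plated 2 hours before compound delivery. ATP-based CellTiter-Glo luminescence measured viability, normalized to DMSO and no-cell controls.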
Numbers without * were called inactive; u = inconclusive; x = no result shown; [ ] = remark or other dose. Compounds with a hit are over-represented: about 17% of the library has one in this group of screens. Calls come from the whole dose curve; as a rule, active = well fitted curve in the direction sought with a large enough effect; inconclusive = small, poorly fitted or top-dose-only effect, or another doubt; inactive = no such curve, though single readings can be large; an effect the other way counts as inactive or inconclusive. Potency is the fitted concentration of half-maximal effect.

SMILES	HT1080 IDH1KD tx	HepG2 tox	DT40 TDP1 no CPT	TGFb inhibitor	DT40 TDP1 CPT	HT1080-NT tox
Cc1nc2ccccn2c1C(=O)CSc1cccc(Cl)c1	-4.8%	-30.5%	u	-12.0%	u	0.8%
O=C(/C=C/c1ccc(S(=O)(=O)N2CCOCC2)cc1)NCc1ccccc1Cl	-11.6%	-29.6%	u	-19.3%	u	-5.0%
Cc1ccc(S(=O)(=O)Nc2ccc(Br)cc2C(NCC(=O)O)c2ccccc2)cc1 (configuration not stated)	-12.4%	-3.9%	6.3%	u	-4.1%	-4.1%
COc1ccc(C=O)cc1OS(=O)(=O)c1ccc(NC(C)=O)cc1	u	14.8%	3.66µM*	14.8%	u	-26.4%
CCOC(=O)C1(Cc2cccc(OC)c2)CCN(CC(O)CO)CC1 (configuration not stated)	0.9%	1.2%	-1.8%	18.9%	0.8%	6.4%
C[C@H](NS(=O)(=O)c1ccc2c(c1)OCCCO2)C(=O)N1CCN(Cc2ccc(C#N)cc2)CC1	-21.9%	-3.1%	-49.6%	-10.4%	u	-3.8%
Cc1ccc(CSCCNC(=O)c2ccc(N(C)S(=O)(=O)c3ccccc3)cc2)cc1	-19.3%	1.3%	14.6µM*	18.7%	u	-9.4%
Cc1occc1C(=O)Nc1cccc(-c2nc(CNC(=O)c3ccc4ccccc4n3)c(C)o2)c1	x	x	6.51µM*	x	8.2µM*	x
C[C@H](NC(=O)c1nc[nH]c1C(=O)N[C@@H](C)C(=O)OCc1ccccc1)C(=O)OCc1ccccc1	3.1%	-14.9%	-7.9%	u	-4.3%	0.7%
Cc1ccnc(N2CCC(C(=O)NNC(=O)COc3cccc4ccccc34)CC2)n1	10.7%	2.2%	-24.8%	-10.8%	-12.4%	1.1%
C/C(=N/NC(=O)c1cccs1)c1ccc(NC(=O)COc2ccc(Cl)cc2Cl)cc1	-16.4%	3.2%	u	1.3%	14.6µM*	-7.9%
CC(C)Cn1c(N)c(C(=O)COC(=O)/C=C/c2ccccc2)c(=O)n(C)c1=O	-8.8%	-12.6%	u	-21.6%	14.6µM*	-29.6%
c1ccc(CN2CCN(c3nc(NCc4ccco4)c4ccccc4n3)CC2)cc1	u	-38.4%	23.1µM*	u	u	-24.0%
CCOc1ccc(N2CC(O)=C(c3nc4ccccc4c(=O)[nH]3)C2=N)cc1	4.0%	2.1%	-19.8%	14.7%	-28.1%	7.8%
COc1cccc(Nc2ncc3nc(-c4ccc(Cl)cc4)c(=O)n(C4CC4)c3n2)c1	x	x	-0.8%	x	-18.9%	x
COc1cccc(-n2c(=O)c3cc(OC)c(OC)cc3n(CC(=O)Nc3ccc(F)cc3)c2=O)c1	x	-38.2%	-13.0%	0.0%	u	x
Fc1ccc(Nc2nc(SCc3cccc(F)c3)nc3ccccc23)cc1	x	12.6µM*	16.4µM*	u	14.6µM*	x
CCC(CO)Oc1cc(NCc2ccc(C)cc2)c2ncn(C(C)C)c2c1 (configuration not stated)	-1.1%	7.6%	u	15.6%	u	-10.7%
COc1cc(-c2cc(-c3ccc(F)cc3)nc(N)c2C#N)ccc1O	-24.2%	6.2%	u	1.5%	u	-8.9%
CN(C)CCNc1ncnc2c1ncn2[C@H]1CN(Cc2ccccc2)C[C@@H](CO)O1	15.0%	-8.1%	-23.0%	2.6%	u	u
Cc1nn(C2CCS(=O)(=O)C2)c(C)c1C=O (configuration not stated)	18.1%	0.9%	20.6µM*	0.0%	u	10.1%
S=c1nc[nH]c2n[nH]nc12	x	-29.8%	u	4.7%	u	x
Cc1cc(C)cc(N2C(=O)CSC23C(=O)N(CC(=O)NC2CCCCC2)c2ccccc23)c1 (configuration not stated)	x	-19.1%	u	-3.1%	20.6µM*	x
Cc1cc(SCC(=O)Nc2cccc(S(=O)(=O)NC3=NCCCCC3)c2)c(C)cc1Br	13µM*	-21.5%	u	u	14.9%	u
COc1cc(N=C2C(=O)N3c4c(cccc42)C(C)=CC3(C)C)cc(OC)c1	-1.5%	-6.1%	5.17µM*	u	6.51µM*	0.7%
SMILES	HT1080 IDH1KD tx	HepG2 tox	DT40 TDP1 no CPT	TGFb inhibitor	DT40 TDP1 CPT	HT1080-NT tox
CCn1c(=NC(=O)C2COc3ccccc3O2)sc2c(OC)ccc(OC)c21 (configuration not stated)	3.7%	16.5%	14.6µM*	1.2%	u	u
COc1ccc(Cl)cc1C(=O)Nc1ccccc1N1CCN(C(=O)C(C)C)CC1	-20.4%	-10.4%	18.4µM*	0.6%	29.1µM*	-19.3%
COc1cccc(NC(=O)CSCc2cc(=O)c3ccc(C)c(C)c3[nH]2)c1	x	-14.0%	-18.2%	-1.8%	-2.4%	x
COc1cc2c(cc1OC)C1(Nc3c-2c(-c2ccccc2)nn3-c2ccccc2)C(=O)Nc2ccccc21 (configuration not stated)	-30.0%	-13.0%	u	15.8µM*	u	u
CNCc1ccccc1Sc1ccc(OC)cc1	-15.4%	-38.8%	u	-21.6%	u	-6.8%
COc1ccc(Cc2c(-c3ccc(C#N)cc3)nc3c4ccccc4ccn23)c(C)c1	0.1%	x	u	x	u	3.1%
CCOC(=O)[C@H]1[C@H]2COc3ccc(Br)cc3[C@H]2N2C(=O)CN(Cc3ccc(Cl)cc3)C(=O)[C@@]12C	-7.8%	-12.0%	23.1µM*	u	u	-6.8%
CCn1cc(C(C)NC(=O)Nc2ccccc2C(=O)OC)c(C)n1 (configuration not stated)	3.7%	-2.7%	-16.2%	4.3%	21.7%	0.7%
COc1ccc(NC(=O)c2cccc3c(-c4cccnc4)coc23)cc1	1.8%	-7.1%	20.6µM*	-10.6%	11.6µM*	u
CC(NCC(O)COC1CCC(C(C)(C)C)CC1)c1ccccc1 (configuration not stated)	-6.7%	-137.1%	20.6µM*	u	u	-22.3%
CCOC(=O)c1c(Oc2ccc(C(C)=O)cc2)nnc(-c2ccccc2)c1-c1ccccc1	x	-4.2%	25.9µM*	u	20.6µM*	x
COCOCCn1cc(CN2CCS(=O)(=O)N(Cc3ccc(-c4ccc(C)cc4)cc3)C(C(C)C)C2=O)nn1 (configuration not stated)	4.4%	-28.0%	u	-5.8%	u	-2.2%
COc1cc(-c2nnc(-c3cccnc3)o2)cc(OC)c1OC	7.5%	6.1%	-3.5%	9.3%	u	-2.6%
Cc1ccccc1Oc1nc2c(C)cccn2c(=O)c1/C=C(\C#N)C(=O)Nc1c(C)n(C)n(-c2ccccc2)c1=O	-18.7%	-62.0%	20.6µM*	u	20.6µM*	-29.4%
N#C/C(=C\c1ccc(N2CCOCC2)c([N+](=O)[O-])c1)c1nc2ccccc2[nH]1	-6.0%	-1.8%	14.6µM*	8.3%	25.9µM*	-10.3%
COc1ccccc1NC(=O)c1cc2c(CO)cnc(C)c2oc1=Nc1cc(OC)c(OC)c(OC)c1	-7.1%	-13.3%	-11.2%	-0.4%	1.4%	-25.4%
Cc1cn([C@H]2C[C@H](O)[C@@H](/C=C/C(=O)NCc3ccc4c(c3)OCO4)O2)c(=O)[nH]c1=O	11.1%	-3.4%	1.9%	-5.9%	6.8%	19.8%
Cc1cccc(C(=O)NCc2ccco2)c1	4.7%	4.7%	-7.2%	0.3%	u	4.8%
C=CCNC(=S)NNc1nc(N2CCCC2)nc(N2CCCC2)n1	-3.5%	0.3%	-19.8%	-18.7%	-27.7%	-0.1%
